Several values for one entry are separate records, joined by “and”; a condition that tells them apart may be missing. Identical values can stand only once. Results filed as inconclusive are left out. A call without a number means that no potency is given here. Activity calls are given as the source filed them. Calls follow the shape of the dose curve; as a rule, active = well fitted inhibition curve with a large enough effect in the main read-out, with a control signal flat; inconclusive = small, poorly fitted or top-dose-only effect, or a change in a side signal; inactive = flat fitted curve, though single readings scatter.
Potency is read from the fitted curve at half-maximal effect.

Neuropeptide S receptor (Homo sapiens), sequence (Q6W5P4 whole entry, looked up): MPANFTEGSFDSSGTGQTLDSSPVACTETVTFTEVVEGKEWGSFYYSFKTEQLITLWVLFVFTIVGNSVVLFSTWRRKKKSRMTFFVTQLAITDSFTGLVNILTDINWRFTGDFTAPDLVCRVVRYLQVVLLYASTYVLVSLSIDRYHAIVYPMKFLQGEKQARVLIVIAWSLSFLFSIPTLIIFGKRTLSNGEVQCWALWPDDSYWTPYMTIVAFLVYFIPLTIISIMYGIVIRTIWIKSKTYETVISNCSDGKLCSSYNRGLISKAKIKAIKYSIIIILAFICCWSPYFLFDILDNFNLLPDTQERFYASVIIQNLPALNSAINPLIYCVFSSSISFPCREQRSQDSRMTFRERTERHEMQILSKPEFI

The test deals with Neuropeptide S receptor (Homo sapiens) (UniProt Q6W5P4). Kind of test: Confirmation Concentration-Response Assay for Antagonists of the Neuropeptide S Receptor: cAMP Signal Transduction. As to conditions: CHO-NPSR cells, cAMP TR-FRET, antagonist mode; series mostly up to 22.3 µM. The method in brief:
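LANCE TR-FRET cAMP read-out: 665/620 nm emission ratio, with the 620 nm donor channel also reported, after 2 h RT detection. Stably transfected CHO-NPSR cells got compound titrations and 100 nM NPS in stimulation reagent for 60 min at 37C. IC50 came from Hill fits.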
On the technique in general: TR-FRET usually uses a lanthanide donor and a delayed reading to cut background.
Turning to `O=C(Cc1ccccc1)Nc1ncnc2c1C(c1ccccc1)c1c(ccc3ccccc13)O2` (stereo not drawn), the Potency was 1.58 µM (active). The same measure for `Cc1cc(C)n(-c2nc(Nc3ccccc3C(F)(F)F)nc(-n3nc(C)cc3C)n2)n1`: 11.2 µM (active); for `O=C(c1ccccc1)N(C(=O)c1ccccc1)c1ncnc2c1C(c1ccccc1)c1c(ccc3ccccc13)O2` (stereo not drawn): 3.16 µM (active); for `Cc1ccc(-n2ncc3c(NCc4ccc5c(c4)OCO5)ncnc32)c(C)c1`: “inactive”.

For the molecule `O=C(Nc1ncnc2c1C(c1ccccc1)c1c(ccc3ccccc13)O2)c1ccccc1` (stereo not drawn), the Potency was 6.31 µM (active). The same measure for `O=[N+]([O-])c1ccc(-c2nc(C(Cl)Cl)c3ccccc3n2)cc1`: “inactive”. To `COc1cccc(C2c3c(ncn(-c4ccccc4)c3=N)Oc3ccc4ccccc4c32)c1` (stereo not drawn) belongs 2 µM (active) and 1.58 µM (active); to `O=C(/C(=C/c1ccc(Cl)cc1)c1nc2ccccc2[nH]1)c1cccs1`, 8.91 µM (active); to `Cc1ccc(S(=O)(=O)Nc2cccc3ncccc23)s1`, “inactive”. To `Cn1c(C(=O)NCCN2CCc3ccccc3C2)cc2c(=O)[nH]c3ccccc3c21` belongs “inactive”; to `CCC(C)(C)NC(=O)Cc1ccc(C)cc1`, “inactive”. Turning to `Cc1ccc(NC(=S)NNC(C)(C)C)cc1`, the Potency entry was “inactive”. The same measure for `C(=N\Nc1nc(-c2ccccn2)nc2ccccc12)/c1ccccc1`: “inactive”.

Turning to `O=C(COC(=O)c1ccccc1C(=O)c1ccc(Cl)c([N+](=O)[O-])c1)NC1CCCCCC1`, the Potency is 4.47 µM (active) and 8.91 µM (active).

As for `Cc1nc(NC(=S)Nc2ccccc2)sc1C`, the Potency result was “inactive”. To `O=c1cc(CNCCCO)c2ccccc2[nH]1` belongs “inactive”; to `N#Cc1cnn(-c2ncnc3sc4c(c23)CCCC4)c1N`, “inactive”; to `O=C(NCc1ccccc1)Nc1ncnc2c1C(c1ccccc1)c1c(ccc3ccccc13)O2` (stereo not drawn), 2.24 µM (active). The same measure for `O=C(Nc1nccs1)C1CCCN1S(=O)(=O)c1ccc(Cl)cc1` (stereo not drawn): “inactive”; for `COc1cccc(C2c3c(ncn(-c4ccccc4)c3=N)Oc3ccc4ccccc4c32)c1OC` (stereo not drawn): 4.47 µM (active). Regarding `CCOC(=O)CC(=O)Nc1ncnc2c1C(c1ccccc1)c1c(ccc3ccccc13)O2` (stereo not drawn), the Potency was 0.794 µM (active).

With `CN(C)C(=O)Oc1cccc([N+](C)(C)C)c1`, the Potency entry is “inactive”. In the case of `O=S1(=O)Nc2c(ccc3cccnc23)-c2ccccc21`, the Potency was 4.47 µM (active).

Regarding `Cn1c(COc2ccccc2)nnc1SCc1cc(=O)[nH]c2ccccc12`, the Potency entry is “inactive”. To `Cc1ccc(Nc2cc(C)nn2-c2nc(C)cc(C)n2)cc1` belongs “inactive”. To `CCSc1nc2c(c(=O)n1Cc1ccccc1)SC(C)C2` (stereo not drawn) belongs “inactive”; to `CCOC(=O)CCC(=O)Nc1ncnc2c1C(c1ccccc1)c1c(ccc3ccccc13)O2` (stereo not drawn), 2 µM (active); to `CCC(C)n1c(=O)c(C(=O)Nc2ccccc2S(N)(=O)=O)c(O)c2ccccc21` (stereo not drawn), “inactive”.

Turning to `O=C(N/N=C/c1ccc([N+](=O)[O-])o1)c1ccc(O)cc1`, the Potency entry was “inactive”. To `COCCCn1c(SCc2cc(=O)[nH]c3ccccc23)nnc1-c1ccco1` belongs “inactive”; to `CCN(CC)S(=O)(=O)c1ccc2c(c1)nc(SC(C)C(N)=O)n2-c1ccc(OC)cc1` (stereo not drawn), “inactive”. Regarding `COc1cccc(N2CCN(c3ncnc4c3[nH]c3ccc(F)cc34)CC2C)c1` (stereo not drawn), the Potency is 5.62 µM (active). Take `c1ccc(-c2ccc(-c3nc(-c4cccnc4)no3)cc2)cc1`: the Potency result was “inactive”.

Regarding `CCOC(=O)c1cnc(-n2nc(C)cc2C)nc1Nc1ccc(C)cc1`, the Potency entry was “inactive”. The same measure for `Brc1ccc(CSc2ncn[nH]2)cc1`: “inactive”; for `Cc1ccc(/C=C2\SC(=S)N(CC(=O)Nc3ncc(Cc4ccccc4Cl)s3)C2=O)cc1`: “inactive”.

For the molecule `CC(=O)c1sc(N/N=C\c2ccccc2O)nc1C`, the Potency was 7.08 µM (active). To `N#CC(C#N)=c1ccc2c(c1)NC1(CCCCC1)N=2` belongs “inactive”.

(Values after PubChem BioAssay AID1491 (National Center for Advancing Translational Sciences (NCATS), 2009).)
